In PubChem BioAssay AID431 (Sanford-Burnham Center for Chemical Genomics, 2006):
In all, about 63,000 compounds went through this assay and about 1,100 (1.7%) were called active.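 The calls were made as follows: active = compounds whose percent cytotoxicity in the single-dose primary screen, scaled between solvent and toxic-drug controls, exceeds 50; inactive = the rest.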 The list comes from a sample in which actives are over-represented; it also holds similar structures and randomly drawn compounds. Measured potencies and affinities stand elsewhere.

Experiment: cytotoxicity in KRAS-transformed pancreatic duct cells, primary screen, cell-based, fluorescence, HTS (AID 431);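 also: 0% = DMSO solvent wells and 100% = doxorubicin-treated wells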
Settings: HPDE-C7K KRASV12 cells, Alamar Blue viability, 48 h; at 10 µM; stronger effect = higher value

| SMILES | cytotoxicity |
| --- | --- |
| CCN=C(Nc1ccc2c(c1)OCO2)SC1CC(=O)N(c2ccccc2F)C1=O (stereo not given) | -6% (inactive) |
| OC1C=CSc2nc3ccccc3n21 (stereo not given) | -17.8% (inactive) |
| O=C(NCCCN1CCCCCC1)c1ccc(CS(=O)(=O)Cc2ccccc2F)o1 | -3% (inactive) |
| CC(=O)c1ccc(Oc2cc(C)nc(-n3nc(C)cc3C)n2)cc1 | 56.4% (active) |
| Cc1ccc(C2CC(=O)NC(SCC(=O)OCc3ccccc3)=C2C#N)o1 (stereo not given) | 55.7% (active) |
| C=CCn1cnc2c(c1=O)c1nc3ccccc3nc1n2Cc1ccccc1 | -3.7% (inactive) |
| COc1ccc(OC)c(NC(=O)CN2CCC(C(=O)c3ccc(C)cc3)CC2)c1 | 4.8% (inactive) |
| COc1ccc(-n2nnnc2S(=O)(=O)CC(=O)N2CCCCC2)cc1 | 56.8% (active) |
| Cc1nc(Nc2ccc(F)cc2)[nH]c(=O)c1CCC(C)C | 66.2% (active) |
| COc1ccccc1-c1cc(C(=O)Nc2cc(C)on2)no1 | 6.8% (inactive) |
| COc1ccc2oc(-c3ccccc3)c(C(N)=O)c2c1 | -8.2% (inactive) |
| CCCCn1c(SCC(=O)Nc2nc(C)cs2)nnc1-c1cccnc1 | 2.9% (inactive) |
| CCOC(=O)C1C(=O)CC(C)(O)C(C(=O)OCC)C1c1ccco1 (stereo not given) | 1.3% (inactive) |
| COc1cc(-c2nnc(-c3ccc(S(=O)(=O)c4ccccc4)cc3)o2)cc(OC)c1OC | -1.1% (inactive) |
| CC(=O)C1=C(C)NC(SCC(=O)c2ccc(Cl)cc2)=C(C#N)C1c1ccco1 (stereo not given) | 50.5% (active) |
| COc1ccc(C(=O)C(c2ccccc2)N2CCOCC2)cc1 (stereo not given) | -2.4% (inactive) |
| N=c1c(C(=O)NCc2ccccc2)cc2c(=O)n3ccccc3nc2n1Cc1ccco1 | 38.6% (inactive) |
| c1ccc(CSc2nnc(-c3c[nH]c4ccccc34)o2)cc1 | 1.1% (inactive) |
| CCOC(=O)c1c2n(c3ccc(O)cc13)CCCCC2 | 2.9% (inactive) |
| CN(Cc1ccccc1)C(=O)Nc1ccccc1 | 9.8% (inactive) |
| Cc1ccc(-n2c(=O)c(C#N)cc3c(=O)n4ccccc4nc32)cc1 | 69.7% (active) |
| C=CCn1c(SCC(=O)Nc2cc(C)ccc2C)nnc1-c1cnccn1 | -12.5% (inactive) |
| Cc1cc(NC(c2cccnc2)c2ccc3cccnc3c2O)no1 (stereo not given) | 24.3% (inactive) |
| O=C(c1ccc(F)cc1)N(Cc1ccccc1)C1CCS(=O)(=O)C1 (stereo not given) | -7.8% (inactive) |
| Cn1c(=O)c2c(nc(Br)n2Cc2c(F)cccc2Cl)n(C)c1=O | -11.4% (inactive) |

| SMILES | cytotoxicity |
| --- | --- |
| COc1ccccc1NC(=O)CN1CCN(CC(=O)Nc2ccc(F)cc2)CC1 | 11.3% (inactive) |
| CCOC(=O)c1[nH]c(C)c(C(=O)Nc2ccccc2C)c1C | 45.7% (inactive) |
| COc1cc2c(=O)n(Cc3ccccc3)c(=O)n(CC(=O)C(C)(C)C)c2cc1OC | -1.3% (inactive) |
| CCn1c(=O)c(C(=O)Nc2cccnc2)c(O)c2ccccc21 | 11.7% (inactive) |
| Cc1ccc2oc(=O)c3cc(C(=O)N4CCN(C(=O)c5ccco5)CC4)sc3c2c1 | 11% (inactive) |
| O=C(CSC1=NCCS1)Nc1ccnc2ccccc12 | -15.4% (inactive) |
| O=C(Nc1ccncc1)c1ccccc1F | -14.5% (inactive) |
| COc1ccc(CN(C(=O)CSc2nnc(-c3ccc(F)cc3)o2)c2ccc(F)cc2)cc1 | -9.8% (inactive) |
| O=C(CSc1nc2cc(Cl)ccc2s1)NC(=O)NCc1ccco1 | -8.3% (inactive) |
| CCOC(=O)C1CCN(C(=O)c2ccc(Cl)c(Cl)c2)CC1 | -6.5% (inactive) |
| CCOCCSC1=C(C#N)C(c2cccs2)C(C(C)=O)=C(C)N1 (stereo not given) | 4.7% (inactive) |
| O=C(NCCc1ccc(Cl)cc1)C1CCN(S(=O)(=O)N2CCCC2)CC1 | -2.3% (inactive) |
| COc1ccc(C(=O)Nc2nc3ccccc3[nH]2)cc1OC | -8% (inactive) |
| COc1ccccc1NC(=O)CSc1nnc(C)n1Cc1ccccc1 | -12.1% (inactive) |
| CC1(C)CC(n2c(NCCO)nc3c(c2=O)C2(CCCC2)Cc2ccccc2-3)CCO1 (stereo not given) | 64.4% (active) |
| Cc1ccc(C)c(NC(=O)CN(C)S(=O)(=O)c2ccc(F)cc2)c1 | -4.8% (inactive) |
| CCCCN(CC)S(=O)(=O)c1ccc(C(=O)Nc2nnc(CSC)o2)cc1 | 8.9% (inactive) |
| Cc1ccc(-n2c(Cc3cccn3C)nnc2SCC(=O)Nc2nnc(C)s2)cc1 | -0.8% (inactive) |
| O=C(CNCCC1=CCCCC1)Nc1ccccc1N1CCCCC1 | 74.2% (active) |
| CCCCN1Cc2cc(C(=O)c3cc(F)ccc3O)cnc2NC1=O | 6.7% (inactive) |
| COC(=O)c1[nH]c2ccccc2c1NC(=O)CN1CCN(c2cccc(Cl)c2)CC1 | 7.8% (inactive) |
| Cc1cc(=O)c2cc(Cl)ccc2[nH]1 | -4.6% (inactive) |
| CC(C)(C)c1ccc(C(=O)N2CCC(C(=O)NCC3CCCO3)CC2)cc1 (stereo not given) | -1.9% (inactive) |
| Cc1ccccc1C(=O)N1CCC(C(=O)Nc2cccc(F)c2)CC1 | 3% (inactive) |
| CC(NC(=O)CSc1ncccn1)c1ccccc1 (stereo not given) | 1.8% (inactive) |

| SMILES | cytotoxicity |
| --- | --- |
| O=C(NCc1ccccn1)C1CCC(=O)N1C1CCCC1 (stereo not given) | 2.2% (inactive) |
| Cc1cc(-n2c(=O)c(C#N)cc3c(=O)n4ccccc4nc32)no1 | -4.7% (inactive) |
| Cc1cccc2cc(C#N)c(SCC(=O)N3CC(=O)Nc4ccccc43)nc12 | 65% (active) |
| c1ccc(Cn2ncc3c(NCc4ccco4)ncnc32)cc1 | 8.3% (inactive) |
| O=C(NCC1CCCO1)C1C2C=CC3(CN(Cc4cccs4)C(=O)C13)O2 (stereo not given) | -19.1% (inactive) |
| CC(=O)c1ccc(C(=O)Nc2ccc(N3CCOCC3)cc2)cc1 | -18.3% (inactive) |
| Cc1nnc2n1N=CC=C(C(C)(C)C)S2 | -17.2% (inactive) |
| CS(=O)(=O)c1ccc2nc(NC(=O)CC3CCCC3)sc2c1 | -9% (inactive) |
| CCc1ccc(NC(=O)C2CC=CCC2C(=O)O)cc1 (stereo not given) | -3.7% (inactive) |
| COc1cccc(NC(=O)NCc2cccn2C)c1 | -7% (inactive) |
| Nc1c(NC2CCCCC2)c2ccccc2oc1=O | -25.2% (inactive) |
| CCC(c1nnnn1Cc1ccco1)N(Cc1ccccc1OC)Cc1cc2cc(C)ccc2[nH]c1=O (stereo not given) | -7.4% (inactive) |
| O=C(Nc1ccc(OC(=O)c2ccco2)cc1)c1ccco1 | -0.1% (inactive) |
| O=C(CN1C(=O)NC2(CCCCCCC2)C1=O)N1CCOCC1 | -1.1% (inactive) |
| COc1cc(S(=O)(=O)NCC2CCCO2)c(OC)cc1Cl (stereo not given) | -5.9% (inactive) |
| CC(=O)c1sc(NC(=O)C2(F)C(F)(F)C(F)(F)C(F)(F)C(F)(F)C2(F)F)nc1C | 51% (active) |
| CCCCCCOc1ccc(C(=O)n2cnc(N)n2)cc1 | 82.6% (active) |
| COc1ccc(OC)c(S(=O)(=O)N2CCc3ccccc32)c1 | 18.5% (inactive) |
| Fc1ccc(Br)cc1C1C=C(c2ccc(Br)s2)Nc2ncnn21 (stereo not given) | 56.5% (active) |
| Cc1cc(Br)c(S(=O)(=O)NCCN2CCOCC2)cc1C | 8.4% (inactive) |
| Cc1cc(NC(=O)CCCS(=O)(=O)c2nc(-c3cccs3)cc(C(F)(F)F)n2)no1 | 4.1% (inactive) |
| C(=C\c1ccccc1)/CN1CCN(C(c2ccccc2)c2ccccc2)CC1 | 2.8% (inactive) |
| COc1ccc(N2CCN(Cc3nc(N)nc(Nc4ccc(C)c(Cl)c4)n3)CC2)cc1 | 19.1% (inactive) |
| CCCCC(c1nnnn1CC1CCCO1)N1CCN(c2cc(Cl)ccc2C)CC1 (stereo not given) | 36.2% (inactive) |
| COC(=O)/C=C/S(=O)(=O)c1ccc(NC(C)=O)cc1 | 58.8% (active) |

| SMILES | cytotoxicity |
| --- | --- |
| O=c1c2c3nc4ccccc4nc3n(-c3cccc(F)c3)c2ncn1Cc1ccc2c(c1)OCO2 | 7.3% (inactive) |
| COc1cccc(C2=CC(c3cc(OC)ccc3OC)n3nnnc3N2)c1 (stereo not given) | 65.1% (active) |
| CCc1nc(NCC2CCCO2)c(C#N)c2c1COC(C)(C)C2 (stereo not given) | -3% (inactive) |
| CCOC(=O)N1CCN(C(=O)c2ccc3c(c2)NC(=O)C(N2CCOCC2)S3)CC1 (stereo not given) | -7.4% (inactive) |
| CC1=CC(C)(C)N2C(=O)C3(C(C#N)=C(N)Oc4cc(C)oc(=O)c43)c3cccc1c32 (stereo not given) | -4.3% (inactive) |
| CCOC(=O)c1cc2c(=O)n3cccc(C)c3nc2n(C)c1=N | 58.1% (active) |
| CN1CCN(C(=O)c2cc3c(n(-c4ccccc4)c2=O)CC(C)(C)CC3=O)CC1 | -5% (inactive) |
| Cn1c(-c2ccc3c(c2)OCO3)cnc1NC(=O)CCC(=O)NCCc1ccccc1 | -0.9% (inactive) |
| CCN(Cc1cc2ccccc2[nH]c1=O)C(=O)C1CCCCC1 | -7.8% (inactive) |
| NC(=O)c1ccc(N2CCCCC2)c(N2C(=O)C3C4C=CC(C4)C3C2=O)c1 (stereo not given) | 2.5% (inactive) |
| CCOC(=O)Nc1ccc2c(c1)N(C(=O)CCN(C)C)c1ccccc1S2 | 15% (inactive) |
| Cn1nccc1/C=C(/C#N)S(=O)(=O)c1ccccc1 | -21.9% (inactive) |
| O=S(=O)(Nc1ccc2c(c1)OCCO2)c1cccc2cccnc12 | 4.7% (inactive) |
| Cc1ccc(C2CC(=O)Nc3cc4c(cc32)OCCO4)s1 (stereo not given) | 7.5% (inactive) |
| O=C(C1CCN(S(=O)(=O)c2cccc3cccnc23)CC1)N1CCCC1 | 3.6% (inactive) |
| COc1ccc(CN2C(=O)NC3(CCCCCC3)C2=O)cc1F | -2.8% (inactive) |
| CC(/C(O)=C(\C#N)c1nc2ccccc2n1C)N1C(=O)c2ccccc2C1=O (stereo not given) | 0.7% (inactive) |
| O=C(Nc1ccc(O)cc1)c1ccc(C(=O)c2ccccc2)o1 | -1.3% (inactive) |
| CCC1S/C(=C(\C#N)C(=O)NCc2ccco2)N(c2ccc(Br)cc2)C1=O (stereo not given) | -5.6% (inactive) |
| Cc1nc(-c2ccc(C(=O)O)cc2)cs1 | -9.4% (inactive) |
| Cc1sc(NC(=O)CSc2nnnn2C2CCCC2)c(C#N)c1C | -6.4% (inactive) |
| O=C(CSc1nnc(-c2ccco2)o1)N1CCOCC1 | -5.8% (inactive) |
| Cn1nc(-c2ccc(Cl)cc2)c2cc(C(=O)NCCCN3CCOCC3)sc21 | 9.2% (inactive) |
| O=C(Nc1ccc(F)cc1)N1CCN(C/C=C/c2ccccc2)CC1 | 25.8% (inactive) |
| Cc1ccc(SC/C(O)=C(\C#N)c2nc3ccccc3n2C)cc1 | 20.5% (inactive) |
